Measurements published in PubChem BioAssay AID602 (SRMLSC, 2007).
Screen size: about 85,000 compounds; about 35 (0.04%) were called active.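 How the source made its calls: active means viability drop by adding the cancer drug above about 55%, with treated viability meeting a 40% cutoff (limit read from the data); inactive means the rest, inconclusive results apart.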 The entries come from a sample that favours actives as a whole.

Test: MRP1 drug-resistance reversers in H69AR cells – cell-based, doxorubicin co-treatment, primary screen (AID 602);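 on differential viability (reversal): larger differential means the compound sensitizes cells more to doxorubicin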
Details: CellTiter-Glo, 72 h, at 10 µM; for differential viability (reversal): stronger effect = higher value
[1] = H69AR cells + 2 uM doxorubicin, measured here: viability with 2 uM doxorubicin, stronger effect = lower value
[2] = H69AR cells, measured here: cytotoxicity without doxorubicin

Compound	differential viability (reversal) (H69AR cells + 2 uM doxorubicin)	viability [1] [%]	viability [2] [%]
Cc1ccc(S(=O)(=O)NCC(=O)N2CCN(c3ccccn3)CC2)cc1	14.2% (inactive)	87.1	101
O=c1cc(CN2CCN(c3cccc(Cl)c3)CC2)c2cc3c(cc2o1)CCCC3	36.9% (inactive)	82.6	120
O=C(CSc1nc2cccnc2n1Cc1ccccc1)N1CCc2ccccc21	10.8% (inactive)	59.3	70.1
CCOc1c(Br)cc(/C=C2\C(=O)N(CCC#N)N=C2C)cc1OC	-46.8% (inactive)	73	26.2
CCOC(=O)c1c(N)sc(C(C)=O)c1C	11.1% (inactive)	81.7	92.8
COC(CNC(=O)Cn1ncc2ccsc2c1=O)OC	-2.17% (inactive)	103	101
CCN(c1ccccc1)S(=O)(=O)c1ccc(NC(=O)C(C)(C)C)cc1	-29.8% (inactive)	64.7	34.8
CCCC(C)C(=O)Nc1ccc(NC(C)=O)cc1 (stereo not drawn)	22.1% (inactive)	80.5	103
COc1ccc(C2C(C#N)=C(/N=C/N3CCOCC3)OC3=C2C(=O)CC(C)(C)C3)cc1OC (stereo not drawn)	12.9% (inactive)	83.8	96.7
CC1=CC(C)(C)Nc2ccc(OC(=O)C(Cc3ccccc3)N3C(=O)C4CCCCC4C3=O)cc21 (stereo not drawn)	11.8% (inactive)	68.5	80.3
Cc1cc(C)c(NC(=O)CN2CCOCCOCCOCCOCC2)c(C)c1	8.19% (inactive)	89	97.2
O=C(COC(=O)c1n[nH]c2ccccc12)NCc1ccccc1	1.28% (inactive)	95.4	96.7
CCOc1nc(NCCN2CCOCC2)nc(Nc2ccc(C)cc2)n1	15.7% (inactive)	76.1	91.8
Cn1ccs/c1=N\S(=O)(=O)c1ccc(C(C)(C)C)cc1	11.8% (inactive)	77.6	89.4
CCOc1cccc(C(=O)Nc2nnc(-c3cccs3)s2)c1	-41.2% (inactive)	103	62.1
CCc1ccc(CNC(=O)C2CC(=O)N(CCc3ccc(C)cc3)C2)cc1 (stereo not drawn)	1.99% (inactive)	97.6	99.5
CCc1c(C)sc(NC(=O)c2cccs2)c1C(N)=O	4.09% (inactive)	95.6	99.7
CC(c1ccco1)N(C(=O)Nc1ccccc1)C1CCCCC1 (stereo not drawn)	8.57% (inactive)	69.1	77.7
Cc1cccc2c(=O)n3c(nc12)CCCCC3	7.51% (inactive)	83.8	91.3
CS(=O)(=O)N(CC(=O)Nc1ccc(Cl)c(Cl)c1)C1CCCCC1	-18.2% (inactive)	34.8	16.6
Cc1cccc(S(=O)(=O)CC(=O)Nc2nc(-c3ccccc3)cs2)c1	12.9% (inactive)	86.8	99.7
COC(=O)c1ccc(Sc2ccc(F)cc2)c(N)c1	11.2% (inactive)	97.4	109
CCn1c(SCC(=O)c2ccc3ccccc3c2)nnc1-c1cccs1	5.66% (inactive)	98.1	104
COC(=O)/C(NC(C)=O)=C(\C)c1ccc(Cl)cc1	-15.7% (inactive)	118	102
O=C(c1ccc(Cl)c(Cl)c1)N1CCCC1	-4.92% (inactive)	100	95.3
Cc1ccc(NC(=S)NC(NC(=O)Cc2cccc3ccccc23)C(Cl)(Cl)Cl)cc1 (stereo not drawn)	0.19% (inactive)	0.8	0.99

Compound	differential viability (reversal) (H69AR cells + 2 uM doxorubicin)	viability [1] [%]	viability [2] [%]
COc1ccc(/C(N)=N/OC(=O)Oc2ccccc2)cc1	-10.6% (inactive)	93.2	82.6
CC1CCN(S(=O)(=O)c2ccc(S(=O)(=O)NCc3ccco3)cc2)CC1	-17.8% (inactive)	93.1	75.4
O=C(NCC1CCC(C(=O)O)CC1)OCc1ccccc1 (stereo not drawn)	6.33% (inactive)	92.2	98.5
CCCC1NC(=O)NC(C)=C1C(=O)OCC (stereo not drawn)	2.9% (inactive)	96.9	99.8
Cc1ccc(-n2ncc3c(=O)n(-c4ccc(C)c(C)c4)c(-c4ccco4)nc32)cc1	-39.7% (inactive)	71	31.3
COc1ccc(Cl)cc1C(=O)NCc1cn(C)nc1C	5.94% (inactive)	80.2	86.1
COc1ccc(C(=O)Nc2nc(-c3ccc(S(=O)(=O)N4CCOCC4)cc3)cs2)cc1	-4.07% (inactive)	62.1	58
C=CCc1ccc(OCCOc2cccc(/C=N/n3cnnc3)c2)c(OC)c1	9.09% (inactive)	71.3	80.3
CCn1nccc1C(=O)Nc1ccc(S(=O)(=O)NC23CC4CC(CC(C4)C2)C3)cc1	-7.56% (inactive)	84	76.5
Cc1cccc(C)c1OC(=O)CSc1nnc(-c2ccccc2)o1	9.93% (inactive)	88.5	98.4
O=S(=O)(NCCc1ccccc1)c1ccccc1	7.78% (inactive)	95.5	103
Cc1csc(OCC(=O)Nc2ccc(C)c(C)c2)n1	0.06% (inactive)	107	107
Cc1nnc(NC(=O)CCCOc2ccccc2)s1	12.8% (inactive)	80.9	93.7
O=c1[nH]c2c(c(=O)n1Cc1ccccc1)CCC2	3.8% (inactive)	94.9	98.7
O=C(Nc1ccc2oc(-c3ccc4ccccc4c3)nc2c1)c1cccs1	-0.32% (inactive)	2.97	2.65
CCN(CC)CCNC(=O)CCCCCn1c(=O)[nH]c2cc(C(=O)OC)ccc2c1=O	10.3% (inactive)	91.6	102
COc1ccc(-c2cc(C(=O)NCc3ccco3)no2)cc1OC	7.53% (inactive)	92.6	100
CC/C(O)=N\S(=O)(=O)c1ccc(N=NN(C)C)cc1	-1% (inactive)	86.7	85.7
O=C(NCc1ccco1)c1ccc(Cn2c(=O)c3sccc3n(Cc3ccc(F)cc3)c2=O)cc1	11.8% (inactive)	70.9	82.7
COc1cccc(N(CC(=O)NCCSc2ccccn2)S(C)(=O)=O)c1	3.02% (inactive)	92.5	95.5
Cc1cc(O)cc(O)c1C(=O)Cc1cnn(-c2ccccc2)c1	13% (inactive)	66.8	79.8
CC(C)(C)NC(=O)Cn1c(SCC(=O)Nc2nccs2)nc2ccccc21	7.96% (inactive)	84.5	92.5
C=CCn1c(SCC(=O)c2ccc(Br)cc2)nnc1C(C)NC(=O)Cc1ccc(OC)cc1 (stereo not drawn)	22.5% (inactive)	49.3	71.8
CC(C)NC(=O)CSc1ccccc1C(=O)NCc1ccc2c(c1)OCO2	5% (inactive)	91.7	96.7
O=C(CCN1C(=O)c2ccccc2C1=O)Nc1cccc(F)c1	0% (inactive)	98.2	98.2
CCOC(=O)c1cnc(SCC(=O)Nc2ccccc2C(=O)OC)nc1N	2.9% (inactive)	84.2	87.2

Compound	differential viability (reversal) (H69AR cells + 2 uM doxorubicin)	viability [1] [%]	viability [2] [%]
CS(=O)(=O)N(Cc1ccc(Cl)cc1)c1ccc(C(=O)NCCSCc2ccco2)cc1	-17.6% (inactive)	111	93.7
O=C(c1ccc2c(c1)OCO2)N1CCN(C(=O)c2ccco2)CC1	18.9% (inactive)	73	91.9
COc1ccc(-c2nnc(SCC(=O)c3ccc4c(c3)OCCO4)o2)cc1	2.52% (inactive)	99.1	102
COc1ccccc1C(c1nnnn1C(C)(C)C)N1CCN(Cc2ccccc2)CC1 (stereo not drawn)	9.02% (inactive)	76.2	85.2
CCCc1nc2scc(-c3ccc(C)cc3)c2c(=O)n1N	-37.7% (inactive)	83.8	46.1
Cc1ccc(CN(N=Nc2nonc2N)c2nonc2N)c(C)c1	2.63% (inactive)	76.9	79.6
CC(C)C(=O)NC(NC(=S)NC1CCS(=O)(=O)C1)C(Cl)(Cl)Cl (stereo not drawn)	6.22% (inactive)	95.7	102
Cc1[nH]n(-c2ccc([N+](=O)[O-])cc2)c(=O)c1C=NCCN1CCN(C(=O)c2ccccc2F)CC1	-1.07% (inactive)	40.5	39.4
O=C(/C=C/NNC(=O)c1cccc(Br)c1)c1ccccc1	-16.9% (inactive)	78.5	61.5
CCCCN1C(=O)/C(=C2/C=CC=CN2C)SC1=S	1.69% (inactive)	88.5	90.2
Cc1ccc2cc(CCNC(=O)c3ccc4c(c3)OCO4)c(=O)[nH]c2c1	-5.04% (inactive)	84.9	79.8
O=C(NCc1ccco1)C1(c2ccc(Cl)cc2)CCCC1	-5.04% (inactive)	102	96.8
COc1cc(OC)nc(NC(=O)CCl)n1	4.9% (inactive)	93.8	98.7
CC1(C)OC(=O)N2CCc3ccccc3C21C (stereo not drawn)	3.59% (inactive)	88	91.6
CC(C)(C)c1ccc(C(=O)NNC(=O)Cc2ccccc2)cc1	9.15% (inactive)	85.9	95
O=C(c1cccc(F)c1)N1CCC(O)(c2cccnc2)CC1	5.21% (inactive)	82.9	88.1
CCN(CC)S(=O)(=O)c1cc([N+](=O)[O-])ccc1NNC(=O)Nc1ccccc1	0.11% (inactive)	89.8	89.9
CCOC(=O)C1=C(C)NC2=C(C(=O)CC(C)(C)C2)C1c1ccsc1 (stereo not drawn)	-1.33% (inactive)	85.8	84.5
CCOC(=O)C1=C(CSc2nnnn2C)N(C)C(=O)NC1c1ccccc1 (stereo not drawn)	12.1% (inactive)	81	93.1
O=c1c2ccccc2nc2n1C1(CCCCC1)Cc1ccccc1-2	-4.43% (inactive)	88.2	83.7
COc1ccc(CNC(=O)CCn2cccc2)cc1	-1.19% (inactive)	100	98.9
CCOc1ccc(N=Cc2c(O)n(-c3cccc(C)n3)c(=O)c3ccccc23)cc1	10.8% (inactive)	80.7	91.4
COc1ccc(NC(=O)C2C3C=CC(C3)C2C(=O)NCc2ccccn2)c(OC)c1 (stereo not drawn)	48.3% (inactive)	44.7	93.1
O=C1CC(Sc2ncn[nH]2)C(=O)N1c1ccccc1 (stereo not drawn)	9.11% (inactive)	87	96.1
